# GalR3 antagonist: human GalR3 antagonism; HEK293 GalR3-CNG cAMP membrane potential fluorescence; galR3 body fused to GalR1 C-terminus; inhibition, % at 3 µM; 360,000 tested, 0.44% active; AID 651719;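 active = inhibition above the screen-wide average plus 3 SD, cut at about 13% in these data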;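 note: forskolin and galanin both at EC90 stimulate the cells; cAMP rise reported by CNG channel membrane potential dye signal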
# Target sequence (O60755 1-299 limits assumed): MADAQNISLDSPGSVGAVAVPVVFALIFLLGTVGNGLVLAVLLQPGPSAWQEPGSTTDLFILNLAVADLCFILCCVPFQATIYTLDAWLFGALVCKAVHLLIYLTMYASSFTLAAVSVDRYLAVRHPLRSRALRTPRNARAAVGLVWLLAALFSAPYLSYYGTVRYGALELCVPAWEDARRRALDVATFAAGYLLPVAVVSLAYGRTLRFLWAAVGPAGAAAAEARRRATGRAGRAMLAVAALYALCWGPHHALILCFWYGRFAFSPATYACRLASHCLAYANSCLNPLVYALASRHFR
# COUP-TFII inh: NR2F2 (human) inhibition, primary screen | HEK293T NGFI-A luciferase reporter, luminescence | inhibition, % at 8.6 µM | 370,000 tested, 0.7% active;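 active = inhibition above a per-plate cutoff, mean inhibition of test wells between control levels plus 3 SD, cut at about 38% in these data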;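 note: cells cotransfected with COUP-TFII expression vector driving the NGFI-A reporter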
# Target sequence (P24468 whole entry, looked up): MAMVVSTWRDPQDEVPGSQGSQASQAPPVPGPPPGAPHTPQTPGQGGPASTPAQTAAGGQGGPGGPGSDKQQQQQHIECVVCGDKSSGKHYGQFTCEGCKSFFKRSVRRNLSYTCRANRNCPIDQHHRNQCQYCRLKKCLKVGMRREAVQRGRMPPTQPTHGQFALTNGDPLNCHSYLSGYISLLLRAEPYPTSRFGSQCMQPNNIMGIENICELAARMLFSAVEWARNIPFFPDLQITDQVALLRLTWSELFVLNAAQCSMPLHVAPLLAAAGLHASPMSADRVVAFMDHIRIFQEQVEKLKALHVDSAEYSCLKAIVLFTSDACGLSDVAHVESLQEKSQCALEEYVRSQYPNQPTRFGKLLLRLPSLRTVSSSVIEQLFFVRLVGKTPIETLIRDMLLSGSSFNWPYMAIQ
# aDG glyco up: alpha-DG glycosylation activation | 360,000 tested, 0.22% active | Pro5-aDG cells, alpha-DG glycosylation AlphaScreen (IIH6); 0% Pro5, 100% B10-LARGE cell signal | activation, % at 10 µM | AID 624168;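 active = activation of at least 8% versus controls, or a plate z-score of at least 8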;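 note: Pro5 are CHO cells carrying HIG-tagged alpha-DG that lacks glycosylation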
# HIV Env fusion: inhibitors of HIV Env-mediated cell fusion. HeLa-JRFL Env/CEM21 cell fusion, luciferase. inhibition, % at 12.3 µM. 360,000 tested, 1.1% active;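 active = mean replicate inhibition score of at least 50 and every replicate individually at or above 50; inconclusive = only one of the two criteria met; inactive = mean below 50 and not all replicates reaching 50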
# Gli-Sufu antag: antagonists of Gli-Sufu signaling | Sufu-KO-LIGHT fibroblasts, Gli luciferase reporter luminescence | inhibition, % at 5 µM | AID 588413 | 340,000 tested, 0.74% active;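 active = inhibition above about 55%, limit read from the data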
# Gli antag conf: Gli-SUFU antagonism confirmation, single concentration | shares compounds with Gli-Sufu antag | Sufu-KO-LIGHT cells, Gli luciferase reporter, luminescence | inhibition, % at 5 µM | 2,500 tested, 40% active;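 active = mean inhibition at 5 µM reaching about 45%, limit read from the data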
# SufuKO cytotox: counter-screen for Gli-SUFU antagonists: cytotoxicity; cytotoxicity, % at 5 µM; 2,500 tested, 32% active; shares compounds with Gli-Sufu antag; Sufu-KO-LIGHT cells cytotoxicity, ATP luminescence;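 active = mean cytotoxicity at 5 µM above about 25%, limit read from the data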;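 note: cells exposed to compound overnight for roughly 16 to 18 hours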
# Wnt3a counter: inhibits Wnt3a reporter, counter-screen for Gli-SUFU antagonists. shares compounds with Gli-Sufu antag. Wnt-LIGHT cells, Wnt3a-driven luciferase reporter, luminescence. inhibition, % at 6.25 µM. 2,500 tested, 20% active. AID 651995;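 active = mean inhibition above about 25%, limit read from the data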
# A number is an active result; i = inactive; ? = inconclusive; nt = not tested or not shown. A selection: hits, their analogues and other compounds. The true share with any hit is near 2.1%.
SMILES,GalR3 antagonist,COUP-TFII inh,aDG glyco up,HIV Env fusion,Gli-Sufu antag,Gli antag conf,SufuKO cytotox,Wnt3a counter
N#Cc1cc([N+](=O)[O-])ccc1N1CCN(c2ccccc2O)CC1,i,i,i,i,i,nt,nt,nt
CC(=O)Nc1ccc(N2C(=O)CSC2c2c(F)cccc2Cl)cc1 (stereo not given),i,i,i,i,i,i,i,i
CCn1c(=O)cc(SCC(=O)N2CCN(C3CCCCC3)CC2)c2ccccc21,i,i,i,i,97,46,i,i
CN1CCCN(Cc2ccccc2C(F)(F)F)CC1,i,i,i,i,94,i,i,i
CO[C@H]1CN(C)C(=O)c2ccc(NC(=O)C3CCOCC3)cc2OC[C@@H](C)N(C(=O)c2ccccc2)C[C@@H]1C,nt,nt,nt,i,nt,nt,nt,nt
COc1ccc(S(=O)(=O)Nc2ccc3c(c2)CC(=O)N([C@@H](C)CO)C[C@H](C)[C@@H](CN(C)C(=O)NC(C)C)O3)cc1,nt,nt,nt,i,nt,nt,nt,nt
Cc1ccc(-c2csc(NC(=O)c3c(C)noc3C)n2)s1,nt,nt,i,nt,i,64,34,i
Cc1cccc(NC(=O)c2onc3c2CCCC3)c1C,i,i,i,nt,i,nt,nt,nt
O=C(COc1ccc2c(c1)oc(=O)c1ccccc12)N[C@@H](Cc1ccccc1)C(=O)O,i,i,i,nt,i,nt,nt,nt
O=C(C[C@@H]1C[C@H]2c3cc(NC(=O)C4CCC4)ccc3O[C@H]2[C@H](CO)O1)NCc1ccncc1,nt,nt,nt,i,nt,nt,nt,nt
CCN(C(=O)CSc1nnc(-c2ccncc2)n1Cc1ccccc1)C1CCS(=O)(=O)C1 (stereo not given),i,i,i,i,58,i,i,i
Cc1cc(C)c(NC(=S)N(CCN(C)C)C(C)c2cccnc2)c(C)c1 (stereo not given),i,i,i,i,i,nt,nt,nt
C[C@@H]1CN([C@H](C)CO)C(=O)c2cc(C#Cc3cccc(F)c3)cnc2O[C@H]1CN(C)C(=O)c1ccccc1F,nt,nt,nt,i,nt,nt,nt,nt
CCCCSc1nc2sc3c(c2c(=O)n1-c1ccc(C)cc1)CCN(C)C3,i,i,i,i,i,49.4,i,i
O=C(N/N=C\c1cc(Br)ccc1O)c1ccc(S(=O)(=O)N2CCCCC2)cc1,i,i,i,nt,77,76,30,74
COc1ccc(-n2ncc3c(N4CCN(c5cccc(C)c5C)CC4)ncnc32)cc1,i,i,i,i,i,nt,nt,nt
Cc1nc(N2CCN(C(=O)c3cnccn3)CC2)c2c3c(sc2n1)CC(C(C)(C)C)CC3 (stereo not given),i,i,i,i,i,i,i,i
C[C@H](CO)N1C[C@H](C)[C@@H](CN(C)C(=O)c2ccncc2)Oc2cc(C#CC3(O)CCCC3)ccc2S1(=O)=O,nt,nt,nt,i,nt,nt,nt,nt
COCCCNC(=S)N1CCN(S(=O)(=O)c2ccc(OC)cc2)CC1,i,i,i,i,69,i,i,i
C[C@@H]1CN([C@@H](C)CO)S(=O)(=O)c2ccc(C#CC3CC3)cc2O[C@@H]1CN(C)C(=O)c1ccccn1,nt,nt,nt,i,nt,nt,nt,nt
C[C@H](CO)N1C[C@H](C)[C@@H](CN(C)Cc2ccc(Oc3ccccc3)cc2)Oc2ccc(NC(=O)C3CC3)cc2CC1=O,nt,nt,nt,i,nt,nt,nt,nt
C[C@@H]1CCCCO[C@H](CN(C)C(=O)NC2CCCCC2)[C@H](C)CN([C@@H](C)CO)C(=O)c2cc(NC(=O)CCC(F)(F)F)ccc2O1,nt,nt,nt,i,nt,nt,nt,nt
O=C(C[C@H]1C=C[C@H](NS(=O)(=O)c2ccc(F)cc2)[C@@H](CO)O1)N1CCC(Cc2ccccc2)CC1,nt,nt,nt,i,nt,nt,nt,nt
CN1C(=O)c2cc(NC(=O)c3cccc(F)c3)ccc2OC[C@H]2O[C@H](CC(=O)NC3CCC3)CC[C@@H]21,nt,nt,nt,i,nt,nt,nt,nt
COc1ccc(NC(=O)CSc2ccccn2)cc1OC,i,i,i,nt,i,nt,nt,nt
SMILES,GalR3 antagonist,COUP-TFII inh,aDG glyco up,HIV Env fusion,Gli-Sufu antag,Gli antag conf,SufuKO cytotox,Wnt3a counter
C[C@H](CO)N1C[C@H](C)[C@H](CN(C)C(=O)c2ccncc2)OCCCC[C@H](C)Oc2ccc(NS(=O)(=O)c3cn(C)cn3)cc2C1=O,nt,nt,nt,i,nt,nt,nt,nt
C[C@H](CO)N1C[C@H](C)[C@@H](CN(C)C(=O)Cc2cccnc2)Oc2cc(C3=CCCCC3)ccc2S1(=O)=O,nt,nt,nt,i,nt,nt,nt,nt
CC1=Nc2cccc3cccc(c23)N1C,i,i,i,i,70.5,89.2,i,i
CCN(C(=O)CCS(=O)(=O)c1cc2c(cc1Cl)NC(=O)CO2)c1ccccc1,i,i,i,71.9,i,nt,nt,nt
Cc1cc(N/N=C/c2ccc(O)cc2O)nc(-n2nc(C)cc2C)n1,i,i,i,56,88,60,27,i
S=C(Nc1ccc(Cl)cc1)NC1CC2CCCC(C1)N2C1CCCC1 (stereo not given),i,i,i,nt,60,i,31,i
COc1cc2c(c(OC)c1OC)-c1ccc(OC)c(=O)cc1[C@@H](N(C)CC#CCO)CC2,i,i,i,i,66,58,62,41
C(#Cc1ccccc1)C[N+]1(CC#Cc2ccccc2)CCCCC1,i,i,i,i,81,79,38,i
O=C(Nc1ccc(Cl)cc1)Nc1nnc(-c2ccncc2)s1,i,i,i,i,74,72,25,70
Cc1ccc(C)c(OCC(O)CN2CCC(CN3C(=O)c4cccc5cccc(c45)C3=O)CC2)c1 (stereo not given),i,i,i,nt,i,i,i,28
CC(C)(C)c1ccc(CN2C3=NCCCN3c3ccccc32)cc1,i,i,i,i,69,60,i,i
C[C@@H]1CCCCO[C@H](CN(C)C(=O)c2ccccc2)[C@H](C)CN([C@@H](C)CO)C(=O)c2cc(NS(=O)(=O)c3cn(C)cn3)ccc2O1,nt,nt,nt,i,nt,nt,nt,nt
O=C(Nc1cc(C(F)(F)F)cc(C(F)(F)F)c1)Nc1cnn(-c2ccc([N+](=O)[O-])cc2)c1C(F)(F)F,i,i,i,i,55,74,i,i
Cc1ccsc1CNc1ncnc2ccc(-c3c(C)noc3C)cc12,i,i,i,nt,i,62,25,i
COc1ccccc1C(=O)NCCC(=O)Nc1nc2ccccc2[nH]1,i,i,i,nt,i,nt,nt,nt
O=C(N/N=C/c1ccccc1C(=O)O)c1ccc(COc2cccc3cccnc23)cc1,i,i,i,i,i,nt,nt,nt
CCOC(=O)c1sc(NC(=O)c2cc(-c3ccccc3C)nc3ccccc23)c(C#N)c1C,i,i,i,nt,63,82,i,74
CCN(C(=O)CSc1nnc(C)n1Cc1ccccc1)C1CCS(=O)(=O)C1 (stereo not given),i,i,i,i,i,nt,nt,nt
CO[C@H]1CN(C)C(=O)c2cc(NS(=O)(=O)c3ccc(Cl)cc3)ccc2OC[C@@H](C)NC[C@@H]1C,nt,nt,nt,i,nt,nt,nt,nt
COc1cccc(/C=N/NC(=O)C(=O)Nc2ccccc2OC(F)(F)C(F)F)c1O,i,i,i,i,80,72,47,66
O=C(CSc1nnc(Cc2cccs2)n1Cc1ccco1)Nc1ccc(Br)cc1,i,i,i,nt,i,nt,nt,nt
COc1ccc(COC(=O)N/N=C(\C)CC(=O)Nc2c(C)cc(C)cc2C)cc1,i,i,i,i,99,i,i,i
CCCCC(=O)N(C)c1c(C)nc2ccc(C(=O)NCCOc3ccc(OC)cc3)cn12,i,i,i,i,nt,nt,nt,nt
CSc1nc(N)nc2c1ncn2CC(=O)N1CCN(Cc2c(C)cc(C)cc2C)CC1,i,51,i,i,i,62,27,44

# High-throughput results: PubChem, several laboratories
